# Test results from PubChem BioAssay (NCI).
# The panel holds about 79,000 compounds, 15% with a hit somewhere; the sample as a whole holds those more often. Active and inactive are the calls of the source. Cut-off read from the data, not from the text of the source: active = growth inhibition above about 70%; inactive = the rest.
# Test: NCI Yeast Anticancer Drug Screen. Data for the mec2-1 strain (AID 157)
# Conditions: S. cerevisiae mec2-1 strain, at 50.0 µM (retest, dose inferred, filed as 5.0), stronger effect = higher value
# How it was run: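 Growth inhibition is read against vehicle-treated controls after compound exposure of the mec2-1 yeast strain, which is defective in DNA damage repair or cell cycle control.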
row,SMILES,growth inhibition
1,COc1ccc(CN2CCCN(Cc3ccc(OC)cc3OC)C2c2ccc(N(CCCl)CCCl)cc2)c(OC)c1,8% (inactive)
2,[Cl][Pt+2][Cl].[NH-]c1ccc([N+](=O)[O-])cc1[NH-],62% (inactive)
3,O=C(Oc1ccc(S(=O)(=O)F)cc1F)c1ccccc1Cl,99% (active)
4,Oc1c(I)cc(I)cc1I,95% (active)
5,CCCCCCCCCCCCCCCC[N+](C)(C)CCOS(C)(=O)=O,99% (active)
6,CN(C)CC1(N)C(=O)NC(=O)NC1=O,11% (inactive)
7,CC1=C(O)C(=O)C=C2C1=CC=C1[C@@]2(C)CC[C@@]2(C)[C@@H]3C[C@](C)(C(=O)O)CC[C@]3(C)CC[C@]12C,98% (active)
8,CCC[CH2][Sn]([CH2]CCC)([N]=C=S)[N]=C=S,98% (active)
9,O=C(C[n+]1ccccc1)C1CCc2ccccc2C1 (stereo not given),-2% (inactive)
10,[Cl][Pt][Cl].c1ccc([AsH](CC[AsH](c2ccccc2)c2ccccc2)c2ccccc2)cc1,99% (active)
11,COc1cc(/C=C\[N+](=O)[O-])ccc1O,100% (active)
12,Cc1sc(Cc2ccccc2)nc1-c1ccc(N=Cc2ccc(N(CCCl)CCCl)cc2)cc1,98% (active)
13,CC1(C)C2CCC([CH2][Hg][Cl])C1C2 (stereo not given),95% (active)
14,CC12C(=O)C=CCC1=CCC1C2CCC2(O)C(=O)OC3(C)C4CC5(C)C(COC16OC23C5C6=O)C(=O)O4 (stereo not given),35% (inactive)
15,O=C(CBr)OCC(Br)CBr (stereo not given),50% (inactive)
16,S=c1[nH]c2ccccc2s1.[Pb],6% (inactive)
17,O=[N+]([O-])c1ccc(C(Br)Br)cc1,99% (active)
18,CC(C)(C)[Si](OC(=O)N(CCCl)CCCl)(c1ccccc1)c1ccccc1,76% (active)
19,CCCCCCCC[N+]12CN3CN(CN(C3)C1)C2,-33% (inactive)
20,CC(C=O)[Se]c1ccccc1 (stereo not given),53% (inactive)

row,SMILES,growth inhibition
1,CCOP(=O)(N=Nc1cccnc1)OCC,-10% (inactive)
2,COc1cc(/C=C/c2ccc(OC)c(O)c2)cc(OC)c1,98% (active)
3,ClC1CCCCC1[Se](Cl)(Cl)C1CCCCC1Cl (stereo not given),100% (active)
4,C/C(=N/NC(N)=S)c1ccc(Cl)cc1,89% (active)
5,O=C(Nc1ccccc1)c1cc([N+](=O)[O-])ccc1O.[Ni],37% (inactive)
6,CC1(C)N=C(N)N=C(N)N1c1ccc(OCCCCNC(=O)Nc2ccc(S(=O)(=O)F)cc2)c(Cl)c1,97% (active)
7,Nc1nc(N)c(-c2ccc(Cl)c(Cl)c2)c(COc2ccc(CNC(=O)Nc3cccc(S(=O)(=O)F)c3)cc2Cl)n1,10% (inactive)
8,CC(=O)[O-].CC(=O)[O-].O=C(N/N=C/c1cc(Cl)cc(Cl)c1[OH2+])c1ccncc1.[Co+2],41% (inactive)
9,CC(Br)C(=O)C(CCN(C)C)(c1ccccc1)c1ccc(Br)s1 (stereo not given),-6% (inactive)
10,[N-]=[N+]=NC1(N=[N+]=[N-])C(=O)NN=C(c2ccccc2)C1=O (stereo not given),91% (active)
11,NC(=O)c1cc([N+](=O)[O-])c(Cl)c([N+](=O)[O-])c1Cl,78% (active)
12,Nc1nc(N)c(-c2ccc(Cl)c(Cl)c2)c(CCc2ccc(CNC(=O)c3cccc(S(=O)(=O)F)c3)cc2)n1,99% (active)
13,CCOC(=O)C(Cl)Cl,-2% (inactive)
14,C1=C[N-]c2c3c(ccc2=C1)=CC=C[N-]3.C1=C[N-]c2c3c(ccc2=C1)=CC=C[N-]3.F[P-](F)(F)(F)(F)F.[Cu+2],99% (active)
15,CCCCCCCCCCC(=O)O.[Pb],6% (inactive)
16,CN(Cc1ccccc1)CC(O)c1cccc(I)c1 (stereo not given),9% (inactive)
17,CCOc1c(Br)cc(N=Cc2ccc(N(CCCl)CCCl)c(OC)c2)cc1Br,79% (active)
18,COC(=O)C1ON(c2ccccc2)C2c3ccccc3-c3ccccc3C12 (stereo not given),62% (inactive)
19,COc1ccccc1C(Cc1ccc(N2C(N)=NC(N)=NC2(C)C)cc1)C(=O)Nc1ccc(S(=O)(=O)F)cc1 (stereo not given),2% (inactive)
20,O=[N+]([O-])c1cc([N+](=O)[O-])c(Cl)s1,83% (active)
